Screening results from PubChem BioAssay.
PKM2 activator = activators of human pyruvate kinase M2; purified PKM2, Kinase-Glo ATP luminescence, activation; response scale: 0% is enzyme alone, no compound; AID 1631; 0.34% of 260,000 active; P14618; Potency, µM (top dose mostly 57.5 µM), actives largely listed as activators; further: nearly all actives have a fitted effect of over 55% in size
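Purified hPK-M2 (>95% pure) converted ADP (0.1 mM final) to ATP with 0.5 mM PEP in 50 mM imidazole pH7.2, KCl, MgCl2, Tween 20, BSA; 1 h at room temperature. ATP detected by Kinase-Glo luminescence.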
ClpP mod = qHTS Assay for Activators of ClpP. Potency, µM (doses to about 57.5 µM). AID 651965, 2013. ATP-dependent Clp protease proteolytic subunit (Bacillus subtilis (strain 168)), P80244. purified B. subtilis ClpP, FRET peptide cleavage, 20 min. 1.9% of 340,000 active; active means well fitted falling curve with a large enough effect; inconclusive means small, poorly fitted or top-dose-only effect; inactive means no such curve, though single readings can be large or run the other way; further: the source files actives as falling curves though it sought activators and does not explain the sign; nearly all actives have a fitted effect of over 65% in size
Target sequence (P80244 whole entry, looked up): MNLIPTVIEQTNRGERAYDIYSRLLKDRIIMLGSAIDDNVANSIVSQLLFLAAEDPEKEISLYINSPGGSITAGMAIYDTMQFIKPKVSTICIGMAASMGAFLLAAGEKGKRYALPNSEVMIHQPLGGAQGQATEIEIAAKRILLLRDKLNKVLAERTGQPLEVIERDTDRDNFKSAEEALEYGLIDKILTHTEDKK
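FRET quenching reversal measured ClpP activation: 10 microg/mL B. subtilis ClpP at pH 8 with the FRET-FV decapeptide, read at 430 nm after 320 nm excitation. The 20-min minus 0-min signal was scaled between DMSO/no-enzyme wells and ADEP (5.8 microM final).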
USP2a inh = blocks human ubiquitin-specific protease USP2a; 0.01% of 330,000 active; USP2 core, Ub-CHOP2 coupled fluorogenic reporter, 485/531; AID 463254; Potency, µM (doses to about 38.3 µM), hits mostly inhibitors
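Cell-free coupled assay: 10nM USP2 core preincubated 30min RT with compound in Tris-HCl pH 8.0/CaCl2/CHAPS buffer, then 25nM Ub-CHOP2 and 25nM reporter substrate; fluorescence (Ex 485/Em 531) read after 60min RT, normalized to NEM inhibition, concentration-response curves fitted.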
IL-2 act = IL-2 activation; IL-2 activation reporter assay, cell-based qHTS; stimulated with anti-CD3/CD4/CD28 beads; in transgenic mouse T cells; activation, % (series mostly up to about 46 µM); 0.065% of 360,000 active; AID 652025; in the data active means activation above about 50%; inconclusive means mostly about 30% to 49%
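Unstimulated transgenic mouse T cells; 60-min compound exposure; bead-based TCR/CD4/CD28 stimulation; 18 h culture, 37 degrees C; dual fluorescence (EGFP, DsRed) plate cytometry.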
Pin1 inh = human Pin1 inhibition; Q13526; Pin1 FP peptide displacement, HiFluor488, 10 min; Potency, µM (doses to about 115 µM), actives largely listed as inhibitors; 0.009% of 390,000 active; active means well fitted inhibition curve with a large enough effect in the polarisation, with a control signal flat, not every such curve was filed as active; inconclusive means small, poorly fitted or top-dose-only effect, or effect the other way, or a change in a side signal; inactive means no such curve, though single readings can be large or run the other way; the % refers to the polarisation
Target sequence (Q13526 whole entry, looked up): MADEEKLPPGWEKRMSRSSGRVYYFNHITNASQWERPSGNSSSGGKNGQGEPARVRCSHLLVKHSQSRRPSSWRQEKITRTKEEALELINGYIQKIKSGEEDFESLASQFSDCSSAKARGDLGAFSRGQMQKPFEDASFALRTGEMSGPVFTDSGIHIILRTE
Integrin act MD = integrin-mediated muscular dystrophy alleviation activation | alpha7betagal myoblasts, beta-gal FDG fluorescence, 48 h | Potency, µM (top dose mostly 38.3 µM), actives largely listed as activators | 0.064% of 350,000 active | AID 624291; further: nearly all actives have a fitted effect of over 60% in size
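alpha7betagal+/- myoblasts (passage 13, 250/well) treated 48 h at 37C with compounds at 1:260 dilution of DMSO stock. Lysed, then beta-galactosidase activity read as FDG fluorescence (ex 480/em 540) after 30 min, with pre-read for autofluorescence.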
Large screens that a line does not name were inactive. Shown are actives, neighbours in structure and some others; about 1.9% of the full set was active somewhere. Unless noted, the call rests on the fitted dose curve; in most records, active means well fitted curve in the direction sought with a large enough effect; inconclusive means small, poorly fitted or top-dose-only effect, or another doubt; inactive means no such curve, though single readings can be large; an effect the other way counts as inactive or inconclusive.

O=C(NCCO)c1cccc(-c2cnc3c(Nc4cccc(OC(F)(F)C(F)F)c4)nccn23)c1	none (no result: PKM2 activator, USP2a inh, Pin1 inh, Integrin act MD)
CCOC(=O)c1cc(C#N)c(NCc2ccccc2)nc1C	ClpP mod 32µM
CCCCNC(=O)Cn1c(SCc2cccc(C)c2)nc2ccncc21	none (no result: PKM2 activator, USP2a inh, IL-2 act, Integrin act MD)
O=C1CCCC2=C1C1(CCSC1)N=C(Nc1nc3ccccc3o1)N2 (stereo not given)	none (no result: PKM2 activator, ClpP mod, USP2a inh, IL-2 act, Integrin act MD)
COc1ccc(-c2cc(C(=O)NCCN3CCOCC3)c3ccccc3n2)cc1	ClpP mod 35µM
Cc1ccc(NC(=O)C(C)OC(=O)CCNS(=O)(=O)c2ccc(C)cc2)cc1 (stereo not given)	ClpP mod 32µM
Cc1ccc(S(=O)(=O)NCCC(=O)OC(C)C(=O)NC2CC2)cc1 (stereo not given)	none (no result: PKM2 activator)
CCCCn1cnc2c(=O)[nH]c(N)nc21	ClpP mod inconclusive (no result: PKM2 activator, USP2a inh, IL-2 act, Integrin act MD)
CCOC(=O)c1cnc2ccc(OCC)cc2c1NCc1ccccc1OC	ClpP mod 22µM
Cc1ccc(-n2c(C)cc(/C=C3\NC(=O)NC3=O)c2C)c(C)c1	IL-2 act 67
CC(NC(=O)c1ccccc1F)c1nnc(SCC(=O)N2CCN(c3ccccc3)CC2)n1C (stereo not given)	ClpP mod 25µM
CCOc1ccc(S(=O)(=O)N2CC(=O)Nc3ccccc32)cc1	ClpP mod 32µM (no result: PKM2 activator)
S=C(NCCCc1cnc[nH]1)NCCCN(CCc1ccc(Cl)cc1)c1ccc(Br)cn1	none (no result: PKM2 activator, USP2a inh, IL-2 act, Integrin act MD)
CNC(=O)C1(C(F)(F)F)CC(CCCO)CCCO1 (stereo not given)	none (no result: PKM2 activator, ClpP mod, USP2a inh, IL-2 act, Integrin act MD)
CCCOc1ccc(-c2nc3ccccc3c(=O)o2)cc1	none (no result: PKM2 activator, USP2a inh, IL-2 act, Integrin act MD)
COCCCNC(=O)CSc1nc(-c2cccc(F)c2)[nH]c1-c1ccccc1	ClpP mod 28.2µM (no result: PKM2 activator, USP2a inh, IL-2 act, Integrin act MD)
Cc1c(C(=O)N2CCC2)oc2c(F)cccc12	ClpP mod 13µM (no result: PKM2 activator)
COc1cc2nc(Cl)nc(NC(C)C)c2cc1OC	none (no result: PKM2 activator, USP2a inh, IL-2 act, Pin1 inh, Integrin act MD)
COc1cc2cc(C(=O)O)[nH]c2c(OC)c1OC	ClpP mod 28µM
Cc1cc(NC(=O)NC(=O)c2ccccc2NC(=O)CN)ccc1Oc1ncc(Br)cn1	ClpP mod 18µM (no result: PKM2 activator, USP2a inh)
Cn1c(SCC(=O)N2CCCC2)nc2c(c1=O)SCC2	none (no result: PKM2 activator, USP2a inh, Pin1 inh)
COC(=O)c1c(NC(=O)CC2Nc3ccccc3NC2=O)sc(C)c1C (stereo not given)	IL-2 act 185, Pin1 inh inconclusive
Cc1nc2c(C(=O)N3CCOCC3)cnn2c(C)c1Cc1ccc(Cl)cc1	ClpP mod 28.2µM
CC1CCN(C(=O)CSc2nc3c(c(=O)n2C)SCC3)CC1	ClpP mod 28.2µM
CCOC(=O)c1sc(C)c2c1NC(C)(c1ccccc1)NC2=O (stereo not given)	ClpP mod 32µM
Clc1ccc(CNCCCSc2ncccn2)cc1	none (no result: ClpP mod)
COC(=O)C1=CN(C2CC2)C=C(C(=O)OC)C1c1ccc(C(F)(F)F)cc1	none (no result: ClpP mod)
C=C1C=C(C)n2ncc(C(=O)Nc3ccccc3C(=O)OC)c2N1	none (no result: PKM2 activator, USP2a inh, IL-2 act, Pin1 inh, Integrin act MD)
CCSc1nc2ccccc2n1C(=O)/C=C/c1ccc(OC)c(OC)c1	ClpP mod 14.1µM
CNc1ccc(/C=C2\C=Cc3ccccc32)cc1I	none (no result: PKM2 activator, USP2a inh, IL-2 act, Pin1 inh, Integrin act MD)
O=C(Cn1c(=O)c2cccn2c2ccc(F)cc21)N1CCN(c2ccccc2)CC1	none (no result: PKM2 activator, USP2a inh, IL-2 act, Integrin act MD)
CCCC1C(C#N)=C(N)Oc2cc(C)n(C)c(=O)c21 (stereo not given)	ClpP mod 32µM, Pin1 inh inconclusive
O=C(C[n+]1ccncc1)c1cccc([N+](=O)[O-])c1	none (no result: PKM2 activator, USP2a inh, IL-2 act, Pin1 inh, Integrin act MD)
CCCOc1ccc(-c2nnc(-c3ccco3)o2)cc1	ClpP mod 40µM
CCOC(=O)Cc1c(C)nc2c(-c3ccc(Cl)cc3)c(C)nn2c1C	none (no result: ClpP mod)
CN(C)c1ccc(/C=C/c2nc3ccccc3s2)c(Cl)c1	none (no result: PKM2 activator, USP2a inh, IL-2 act, Pin1 inh, Integrin act MD)
C=CCn1c(=NC(=O)c2ccco2)sc2cc(C(=O)OCC)ccc21	ClpP mod 22µM
CCCOc1ccc(-c2nc(N3CCC(C)CC3)c3ccccc3n2)cc1	ClpP mod 20µM (no result: PKM2 activator, USP2a inh, IL-2 act, Integrin act MD)
COC(=O)C1=CN(C2CC2)C=C(C(=O)OC)C1c1ccc(C(=O)OC)cc1	ClpP mod 32µM
O=C(Nc1ccc(Br)cc1F)c1cnn2c1NC(=C1CC1)C=C2C(F)F	none (no result: PKM2 activator, USP2a inh, IL-2 act, Pin1 inh, Integrin act MD)
O=C(CC1Nc2ccccc2NC1=O)Nc1cc(Cl)cc(Cl)c1 (stereo not given)	none
O=C(CSc1ccc(-c2nc3ccccc3[nH]2)cn1)Nc1ccc2c(c1)OCCO2	ClpP mod 25µM
Cc1c(C(=O)O)c(-c2ccccc2)nn1-c1ccccc1	ClpP mod 16µM
COc1cc(NS(=O)(=O)c2cc3[nH]c(=O)c(=O)[nH]c3cc2C)cc(OC)c1OC	PKM2 activator 7.1µM
O=C(NC12CC3CC(CC(C3)C1)C2)c1ccc(-c2ccc(Br)cc2)o1	ClpP mod 32µM
